Compound activity: PubChem, Broad Institute
Casp6 inh = caspase-6 (human) enzyme inhibition; P55212; purified caspase-6, Z-VEID-R110 cleavage fluorescence; inhibition, % at 12.5 µM; 0.53% of 350,000 active;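 active means mean inhibition across replicates at least about 35%, with every replicate also reaching that limit, limit read from the data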;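 further: 0% = median of neutral control wells and 100% = no fluorescence left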
Target sequence (P55212 24-179 limits assumed): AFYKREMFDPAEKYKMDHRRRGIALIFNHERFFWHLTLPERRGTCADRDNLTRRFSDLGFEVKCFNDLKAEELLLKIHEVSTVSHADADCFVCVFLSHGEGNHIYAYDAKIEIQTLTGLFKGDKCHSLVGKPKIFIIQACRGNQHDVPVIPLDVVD
Target sequence (P55212 194-293 limits assumed): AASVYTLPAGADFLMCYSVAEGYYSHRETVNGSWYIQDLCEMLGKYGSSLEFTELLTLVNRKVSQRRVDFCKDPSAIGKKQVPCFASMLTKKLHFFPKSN
ERAP1 HTS inh = ERAP1 (human) enzyme inhibition; recombinant ERAP1, Leu-AMC fluorescence, 60 min; AID 652197; 0.15% of 340,000 active; inhibition, % at 10.7 µM;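 active means mean replicate inhibition of at least 30%, or all replicates individually reaching that 30% level; inactive means mean below 30% and not every replicate reaching it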;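 further: 0% = neutral control wells and 100% = L-leucinethiol positive control wells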
SIRT5 block = sirtuin-5 (human) deacylase inhibition; Purified SirT5, succinyl-peptide AMC, trypsin-coupled fluorescence; AID 652115; Q9NXA8; inhibition, % at 15 µM; 1.1% of 330,000 active; in the data active means inhibition above about 15%
FGF22 binding-1 = FGF22 (human) thermal shift binding | 1.5% of 340,000 active | recombinant FGF22 thermal shift, SYPRO orange fluorescence; percent of sucrose octasulfate shift, DMSO zero | activity (Tm shift, normalised), % at 9.99 µM;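 active means mean Tm shift, scaled 0 neutral to 100 positive control, at about 1.3% or above, every replicate too, limit read from the data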
Target sequence (Q9HCT0 whole entry, looked up): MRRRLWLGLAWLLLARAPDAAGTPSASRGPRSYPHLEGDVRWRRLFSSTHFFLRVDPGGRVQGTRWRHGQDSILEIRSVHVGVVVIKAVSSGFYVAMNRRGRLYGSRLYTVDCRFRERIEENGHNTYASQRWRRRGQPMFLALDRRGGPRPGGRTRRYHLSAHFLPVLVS
FGF22 binding-2 = FGF22 (human) binding in thermal shift | shares compounds with FGF22 binding-1 | recombinant FGF22 thermal shift, SYPRO orange fluorescence | thermal shift activity, °C (ΔTm) at 38 µM | 2% of 1,000 active;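 active means fitted rise in melting shift crosses a set limit at or below the top valid dose tested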
TSA no protein = counter-screen for FGF22 binders: compound-only thermal shift, no protein; AID 743019; compound-only SYPRO orange thermal shift counter-screen; AC50, µM (top dose mostly 38 µM); 2% of 1,000 active; shares compounds with FGF22 binding-1;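 active means rising signal whose fitted curve reaches the 0.54 level within the top valid dose, showing a melting point, actives reach about 13 µM in these data; inactive means the rest, including activity in the opposite direction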; further: value is where the raw curve crosses a fixed level and not half-maximal
Active calls of the source: *; i = inactive; nt = not tested or not shown; ! = repeats disagree; [ ] = another dose, or the depositor's remark. This is a sample that favours compounds with a hit; in the whole collection about 3.1% have one here.

SMILES | Casp6 inh | ERAP1 HTS inh | SIRT5 block | FGF22 binding-1 | FGF22 binding-2 | TSA no protein
O=C(Cc1ccncc1)NCC[C@@H]1CC[C@@H](NC(=O)C2CCCC2)[C@@H](CO)O1 | -3 | 0 | -3 | 0 | nt | nt
CCOc1cc(C=NNC(=O)c2cccc(S(=O)(=O)N3CCCC3)c2)ccc1O | 3 | 0 | 4 | 2.4* | 0.52 | i
COc1ccc(NC(=O)Nc2ccc3c(c2)C(=O)N([C@@H](C)CO)C[C@H](C)[C@H](CN(C)C(=O)Nc2ccc4c(c2)OCO4)OCCCC[C@H](C)O3)cc1 | 1 | 2 | 0 | 0 | nt | nt
COc1ccccc1C(=O)N=Nc1c(O)[nH]c2ccc([N+](=O)[O-])cc12 | 0 | 0 | 3 | 43 | nt | nt
Cc1cc(C2=NNC(=NCc3ccccc3)SC2)c(C)n1-c1c(C)n(C)n(-c2ccccc2)c1=O | 1 | -2 | nt | 0 | nt | nt
CCCNC(=O)Nc1ccc2c(c1)OC[C@@H](C)N(Cc1ccccc1)C[C@@H](C)[C@H](OC)CN(C)C2=O | -2 | -3 | 10 | 0 | nt | nt
COc1cccc(NC(=O)CN(C)C(=O)c2cn(-c3ccccc3)nc2-c2cccs2)c1 | 1 | 1 | -3 | 2.1* | 0.63 | i
CCCN(C)C[C@@H]1Oc2cc(C#CC(C)(C)O)ccc2S(=O)(=O)N([C@@H](C)CO)C[C@@H]1C | -2 | 1 | 2 | 1.3* | 0.18[42 µM] | i
N#C[C@H]1[C@@H](c2ccc(C3=CCCCC3)cc2)[C@@H](CO)N1S(=O)(=O)c1ccccc1 | -2 | -1 | 4 | 1.9* | -0.2 | i
O=C(NCC[C@@H]1CC[C@@H](NS(=O)(=O)c2ccccc2)[C@@H](CO)O1)c1ccc2c(c1)OCO2 | 1 | 0 | 3 | 1.4* | -0.1[42 µM] | i
O=C(C[C@H]1CC[C@H]2[C@@H](COC[C@@H](O)CN2C(=O)C2CC2)O1)NCc1ccncc1 | 2 | 1 | -8 | 6.3* | 0.012[42 µM] | i
CCOc1ccc(C2OC(=O)Cc3cc(OC)c(OC)cc32)cc1 (stereo not given) | 13 | 8 | 0 | 14* | 0.097 | i
O=C(COC(=O)C1=COCCO1)NC1CCCCCCC1 | -1 | -1 | -4 | 0 | nt | nt
Cc1[nH]nc(NCCO)c1[N+](=O)[O-] | 2 | -3 | -1 | 0 | nt | nt
COc1ccc2c(/C=N/NS(=O)(=O)c3ccc(C)cc3)c[nH]c2c1 | 0 | 0 | 6 | 2.7* | -0.21 | i
COCC#Cc1ccc2c(c1)O[C@H](CN(C)C(=O)c1ccccc1)[C@@H](C)CN([C@@H](C)CO)S2(=O)=O | -2 | -1 | -3 | 8.3* | 0.17[42 µM] | i
COCC#Cc1ccc2c(c1)O[C@@H](CN(C)S(=O)(=O)c1cccc(F)c1)[C@H](C)CN([C@H](C)CO)S2(=O)=O | 4 | -3 | 2 | -1 | nt | nt
C[C@H](CO)N1C[C@H](C)[C@@H](CN(C)C(=O)C2CC2)OCc2ccccc2-c2ccccc2C1=O | -2 | 1 | -1 | 11* | 0.007[42 µM] | i
COc1ccc(CN(C)C[C@H]2Oc3c(NS(C)(=O)=O)cccc3C(=O)N([C@@H](C)CO)C[C@H]2C)cc1 | -9 | -2 | 2 | 3.1* | 0.026 | i
N#C[C@H]1[C@@H](c2ccc(-c3cccnc3)cc2)[C@@H](CO)N1C(=O)Nc1ccc(F)cc1 | -3 | 1 | 0 | 0 | nt | nt
CN(C)S(=O)(=O)n1cnc([C@@H]2[C@@H]3C(=O)OC[C@@H]3C[C@]23N=CN(Cc2ccccc2)C3=O)c1 | 1 | -3 | nt | 29* | 0.15 | i
CN1C(=O)c2cc(NC(=O)c3cccc(F)c3)ccc2OC[C@H]2O[C@@H](CC(=O)N3CCc4ccccc4C3)CC[C@H]21 | -2 | 1 | -2 | 1.3* | 0.11[42 µM] | i
N#Cc1ccc(NC(=O)Nc2cccc(C#N)c2)cc1 | 4 | -33 | 5 | 1.9* | nt | 6.4µM*
CC(C)N(C[C@H]1N[C@H](CO)[C@H]1c1ccccc1)S(=O)(=O)c1ccccc1 | 0 | 0 | 0 | 1.4* | 0.02[42 µM] | i
COc1cc(NC(=O)c2csc(N)n2)cc(C(=O)Nc2cccc(C(F)(F)F)c2)c1 | 2 | 0 | -1 | 1.6*! | -0.085 | 11µM*
SMILES | Casp6 inh | ERAP1 HTS inh | SIRT5 block | FGF22 binding-1 | FGF22 binding-2 | TSA no protein
Nc1[nH]c(N=NC(=O)c2ccc(F)cc2)c2ccccc12 | -1 | -1 | 0 | 0 | nt | nt
O=C(C[C@H]1C[C@@H]2c3cc(NC(=O)Nc4ccc(C(F)(F)F)cc4)ccc3O[C@@H]2[C@H](CO)O1)NCc1cc(F)ccc1F | 4 | -4 | 7 | -1 | nt | nt
CCCC#Cc1ccc(CC[C@H]2O[C@H]3CC[C@@H](CO)O[C@H]3C[C@H]2NC(=O)c2cnccn2)cc1 | 3 | 0 | 1 | nt | nt | nt
CC1(C(=O)NS(=O)(=O)Cc2cccc(Cl)c2)CCN1C(=O)C1(c2ccc(Cl)cc2)CCC1 (stereo not given) | 6 | -4 | 4 | 1.5* | nt | i
O=C(Nc1cccc(S(=O)(=O)N2CCCCC2)c1)C1=NN(c2ccccc2)C(=O)CC1 | 3 | 1 | 2 | 1.9* | -0.096 | i
CCOC(=O)C1CCC(CNCc2ccccc2C)CC1 (stereo not given) | -2 | 2 | -1 | 1.6* | 0.054 | i
O=C(Nc1ccc(F)cc1)N[C@@H]1CC[C@H](CCn2cc(-c3ccccc3F)nn2)O[C@H]1CO | -5 | 1 | 3 | 2.9* | 0.1 | i
Cc1noc(C)c1NC(=O)Nc1ccc2c(c1)CC(=O)N([C@@H](C)CO)C[C@H](C)[C@@H](CN(C)C(=O)Nc1ccccc1)O2 | 1 | 1 | 1 | 0 | nt | nt
CCN1CCN(C(=O)CN(CC)S(=O)(=O)c2ccc(F)cc2)CC1 | -1 | 1 | -4 | 0 | nt | nt
O=C(COc1ccc2c(c1)oc(=O)c1ccccc12)NC(Cc1ccc(Cl)cc1)C(=O)O (stereo not given) | 2 | 5 | -17 | 1.6* | 0.008 | i
COc1ccc(NC(=O)Nc2ccc3c(c2)C(=O)N([C@H](C)CO)C[C@H](C)[C@H](CN(C)C(=O)Nc2ccc(C(F)(F)F)cc2)O3)cc1 | 2 | 0 | 14 | 0 | nt | nt
O=C(C[C@@H]1CC[C@H]2[C@@H](COC[C@@H](O)CN2Cc2cc(F)ccc2F)O1)NCc1ccc(F)cc1 | 0 | -2 | 7 | 2.4* | -0.061[42 µM] | i
CC(=O)C[C@H](O)CC(=O)[C@H]1OC(=O)CCCCC/C=C/Cc2ccccc21 | -5 | -3 | nt | 0 | nt | nt
CCCNC(=O)N1CC2(CCN(C(=O)c3ccncc3)CC2)c2c([nH]c3cc(OC)ccc23)[C@H]1CO | -3 | -3 | 6 | 0 | nt | nt
COCCNC(=O)CCc1nnc2ccc(N3CCC(C)CC3)nn12 | -3 | 2 | -2 | 1.6* | 0.037 | i
CCC(=O)N(C)C[C@H]1Oc2cc(-c3ccc(F)cc3)ccc2S(=O)(=O)N([C@H](C)CO)C[C@H]1C | -4 | -1 | 1 | 0 | nt | nt
CN(C)C(=O)C[C@@H]1C[C@H]2c3cc(NS(C)(=O)=O)ccc3O[C@H]2[C@H](CO)O1 | 0 | -2 | -1 | 0 | nt | nt
CC(C)(C)C(=O)N1CCN(CCN2C(=O)c3cccc4cccc(c34)C2=O)CC1 | -1 | -1 | 3 | 0 | nt | nt
